Measured values published in PubChem BioAssay (Tox21).
Inconclusive results are not listed. Where a call stands in place of a potency, no number is given. Active and inactive are the calls of the source. Unless noted, the call rests on the fitted dose curve; in most records, active means well fitted curve in the direction sought with a large enough effect in the repeat runs; inconclusive means weak or mixed curves; inactive means no such curve, though single readings can be large; an effect the other way counts as inactive or inconclusive.

Experiments:
[1] = qHTS assay for small molecule agonists of the p53 signaling pathway (AID 651631; calls by dose curve; further: nearly all actives have a fitted effect of over 15% in size)
Summary of the method: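 Fluorescence intensity from cleaved LiveBLAzer B/G substrate (2 h, room temperature) served as the signal. Beforehand, HCT-116 reporter cells bearing p53 response elements were treated 16 h at 37 °C with DMSO-dissolved compounds.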

[2] = qHTS assay for small molecules that induce genotoxicity in human embryonic kidney cells expressing luciferase-tagged ATAD5 (AID 651632); further: nearly all actives have a fitted effect of over 15% in size
Summary of the method: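 HEK293T cells carrying a luciferase reporter tagged to ATAD5 were exposed to compound or DMSO vehicle for 16 hr at 37C, 5% CO2. Amplite was added, and after 30 min at room temperature luciferase activity was read as a marker of ATAD5 induction.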

[3] = qHTS assay for small molecule agonists of the p53 signaling pathway - cell viability (AID 651633; calls by dose curve;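 further: p53RE-bla HCT reporter cells with a stable beta-lactamase p53 reporter; series mostly up to about 83 µM; nearly all actives have a fitted effect of over 30% in size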)
Summary of the method: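 Viability counter-read: CellTiter-Glo luminescence (30 min, room temperature) in the same p53RE-bla plates. These plates had been exposed to compounds for 16 h at 37 C.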

[4] = qHTS assay for small molecules that induce genotoxicity in human embryonic kidney cells expressing luciferase-tagged ATAD5 - cell viability (AID 651634; calls by dose curve; further: nearly all actives have a fitted effect of over 25% in size)
Summary of the method: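 HEK293T cells expressing luciferase-tagged ATAD5 were exposed to compound or DMSO for 15.5 hr at 37C, 5% CO2. Viability was then read as live-cell protease activity by CellTiter-Fluor fluorescence after 30 min at 37C.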

[5] = qHTS assay for small molecule disruptors of the mitochondrial membrane potential - cell viability (AID 720634; calls by dose curve;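 further: human HepG2 liver cancer cells; series mostly up to about 83 µM; nearly all actives have a fitted effect of over 20% in size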)
Summary of the method: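 HepG2 cells seeded overnight at 37 C, then exposed to compound or DMSO for 1 hr at 37 C, 5% CO2. m-MPI dye added, then CellTiter-Glo for 30 min at room temperature; viability read as ATP luminescence.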

[6] = qHTS assay for small molecule disruptors of the mitochondrial membrane potential (AID 720635); further: potency means the concentration at half of the fitted maximal effect
Summary of the method: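 Mitochondrial membrane potential tracked with Mito-MPS dye, red aggregates (ex 540/em 590 nm) against green monomers (ex 490/em 535 nm). Compound treatment 1 hr at 37C, dye 30 min in HepG2.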

[7] = qHTS assay to test for compound auto fluorescence at 590 nm (red) in HepG2 cells (AID 720674)
Summary of the method: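 Red autofluorescence (Ex/Em 540/590 nm, Rose Bengal sodium equivalents) was measured in HepG2 cells, 2,000 per well in MEM plus 10% FBS, plated overnight at 37 C. Readings were taken 1 hr after adding 23 nL compound or DMSO, at 37 C and 5% CO2.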

[8] = qHTS assay to test for compound auto fluorescence at 535 nm (green) in HepG2 cells (AID 720675)
[9] = qHTS assay to test for compound auto fluorescence at 460 nm (blue) in HEK293 cells (AID 720678)
Summary of the method: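 Auto fluorescence in the blue band was quantified as triamterene equivalency. HEK293 cells were seeded at 2,000/well, dosed after a 4-5 hr attachment, and kept overnight at 37C before the 405/460 nm reading.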

[10] = qHTS assay to test for compound auto fluorescence at 590 nm (red) in HEK293 cells (AID 720679)
Summary of the method: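 Autofluorescence equivalency to Rose Bengal sodium, 540/590nm, in HEK293 cells exposed overnight to 23 nL compound per well.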

Row | Compound | Potency [1] | Potency [2] | Potency [3] | Potency [4] | Potency [5] | Potency [6] | outcome [7] | outcome [8] | Potency [9] | outcome [10]
1 | Cc1nnc(NS(=O)(=O)c2ccc(N)cc2)s1 | inactive | inactive | inactive | inactive | inactive | inactive | inactive | inactive | inactive | inactive
2 | COCN(COC)c1nc(N(COC)COC)nc(N(COC)COC)n1 | inactive | inactive | inactive | inactive | inactive | inactive | inactive | inactive | inactive | inactive
3 | CC(=O)OC(C)(C)C1CC=C(C)CC1 (stereo not given) | inactive | inactive | inactive | inactive | inactive | inactive | inactive | inactive | inactive | inactive
4 | CC1(C)C(=O)N(Cl)C(=O)N1Cl | inactive | inactive | inactive | inactive | inactive | inactive | inactive | inactive | inactive | inactive
5 | Nc1cccc(C(F)(F)F)c1 | inactive | inactive | inactive | inactive | inactive | inactive | inactive | inactive | inactive | inactive
6 | CN1CCCC1=O | inactive | inactive | inactive | inactive | inactive | inactive | inactive | inactive | inactive | inactive
7 | OCc1ccc(Cl)cc1Cl | inactive | inactive | inactive | inactive | inactive | inactive | inactive | inactive | inactive | inactive
8 | CC(C)(C)NC[C@H](O)COc1nsnc1N1CCOCC1 | inactive | inactive | inactive | inactive | inactive | inactive | inactive | inactive | inactive | inactive
9 | Cc1ccc([N+](=O)[O-])cc1N | inactive | inactive | inactive | inactive | inactive | inactive | inactive | inactive | inactive | inactive
10 | CCCCCC(C)=O | inactive | inactive | inactive | inactive | inactive | inactive | inactive | inactive | inactive | inactive
11 | COc1ccc(N)c(OC)c1 | inactive | inactive | inactive | inactive | inactive | 54.5 µM (active) | inactive | inactive | inactive | inactive
12 | O=C(O)Cc1c[nH]c2ccccc12 | inactive | inactive | inactive | inactive | inactive | inactive | inactive | inactive | inactive | inactive
13 | N[C@@H](Cc1cc(I)c(Oc2ccc(O)c(I)c2)c(I)c1)C(=O)O | inactive | inactive | inactive | inactive | inactive | 23.7 µM (active) | inactive | inactive | inactive | inactive
14 | CCCN(CCC)C(=O)SCC | inactive | inactive | inactive | inactive | inactive | inactive | inactive | inactive | inactive | inactive
15 | OC[C@H]1O[C@@H](Oc2ccc(O)cc2)[C@H](O)[C@@H](O)[C@@H]1O | inactive | inactive | inactive | inactive | inactive | inactive | inactive | inactive | inactive | inactive
16 | O=C1C(N(CO)C(=O)NCO)N(CO)C(=O)N1CO (stereo not given) | inactive | inactive | inactive | inactive | inactive | inactive | inactive | inactive | inactive | inactive
17 | CCCCC(=O)O | inactive | inactive | inactive | inactive | inactive | inactive | inactive | inactive | inactive | inactive
18 | O=C(Cl)c1ccc(C(=O)Cl)cc1 | inactive | inactive | inactive | inactive | inactive | inactive | inactive | inactive | inactive | inactive
19 | Cc1ccc(C(C)C)cc1 | inactive | inactive | inactive | inactive | inactive | inactive | inactive | inactive | inactive | inactive
20 | COc1ccccc1[N+](=O)[O-] | inactive | inactive | inactive | inactive | inactive | inactive | inactive | inactive | inactive | inactive
21 | CC(=O)c1nccs1 | inactive | inactive | inactive | inactive | inactive | inactive | inactive | inactive | inactive | inactive
22 | CC/C=C(\C(=O)N[C@@H]1C(=O)N2C(C(=O)OCOC(=O)C(C)(C)C)=C(COC(N)=O)CS[C@H]12)c1csc(N)n1 | inactive | inactive | inactive | inactive | inactive | inactive | inactive | inactive | inactive | inactive
23 | O=Cc1ccc(CO)o1 | inactive | inactive | inactive | inactive | inactive | inactive | inactive | inactive | inactive | inactive
24 | Cc1ccc(Cl)cc1 | inactive | inactive | inactive | inactive | inactive | inactive | inactive | inactive | inactive | inactive
25 | CC(C)c1ccc(C(C)C)cc1 | inactive | inactive | inactive | inactive | inactive | inactive | inactive | inactive | inactive | inactive
